The values that follow come from the supplement of paper PMC7156485.

Holding throughout (conditions): concentration: 10 µM; 24 h
Assay [1] concerns HCC1569. Kind of assay: cell number relative to DMSO (% of DMSO); higher = more cells (less growth inhibition / toxicity). An outline of the steps:
(§1)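 In 384-well plates holding 800 HCC1569 or TDF cells per well in RPMI with 10% FBS, compounds were tested at 10 µM for 24 h at 37 °C in triplicate. Fixation used 3.7% formaldehyde. Staining used a rabbit anti-H1.0 antibody with an AlexaFluor 647 secondary, plus DAPI. Each value, H1.0 nuclear intensity or cell number, is a median of replicates shown as percent of the plate control, and HCC1569 values were smoothed for positional effects.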

The subject of assay [2] is TDF. The assay is described as above. An outline of the steps: as §1
The subject of assay [3] is TDF. Kind of assay: H1.0 immunofluorescence intensity relative to DMSO (% of DMSO); higher = stronger H1.0 induction, active = 120 or more. An outline of the steps:
as §1

In assay [4] the test system is HCC1569. Kind of assay: H1.0 immunofluorescence intensity relative to DMSO (% of DMSO); higher = stronger H1.0 induction, active = 140 or more. Put shortly: as §1
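For H1.0 immunofluorescence intensity relative to DMSO in this document: TDF is a line of transformed human dermal fibroblasts of mesenchymal origin.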
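For cell number relative to DMSO in this document: TDF denotes transformed human dermal fibroblasts of mesenchymal origin.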

On to `CS(=O)(=O)c1ccc(C2=C(c3ccccc3)C(=O)OC2)cc1` [Rofecoxib], for which the figures for the cell number with HCC1569 [1] and in the assay on TDF [2] were 98.3 and 88.9, respectively. Also, the H1.0 immunofluorescence intensity was 98.4 (inactive) in the assay with TDF [3] and 111 (inactive) with HCC1569 [4].
As for `Cl.Clc1cccc(Cl)c1NC1=NCCN1` [Clonidine hydrochloride], the cell number with HCC1569 [1] amounted to 99.2; with TDF [2], 103. Moreover, the H1.0 immunofluorescence intensity is 94.1 (inactive) with TDF [3] and 90 (inactive) in the assay on HCC1569 [4].
The matching figures for `CNc1cc2c(Nc3cccc(Br)c3)ncnc2cn1`: 87.2, 95.7, 91.3 (inactive) and 135 (inactive).
For `CCCCC1CCC(c2nc(-c3ccncc3)no2)CC1` (stereo unspecified) [4-[5-(4-butylcyclohexyl)-1,2,4-oxadiazol-3-yl]pyridine] the same measures were 94.1, 98.3, 108 (inactive) and 104 (inactive).
For `CC(C)(C)C(=O)OCOC(=O)[C@@H]1N2C(=O)[C@@H](/N=C/N3CCCCCC3)[C@H]2SC1(C)C` the same measures were 84.7, 93.4, 89 (inactive) and 115 (inactive).
Take `CCOC(=O)Oc1c(OC)cc(C(=O)OC2CC3CN4CCc5c([nH]c6cc(OC)ccc56)C4CC3C(C(=O)OC)C2OC)cc1OC` (stereo unspecified) [Syrosingopine]: the cell number in the assay with HCC1569 [1] is 94.7; in the assay with TDF [2], 104. In addition, the H1.0 immunofluorescence intensity with TDF [3] is 96.8 (inactive); in the assay on HCC1569 [4] it was 105 (inactive).
`CCOC(=O)C1=C(C)NC(=S)NC1c1cccc(O)c1` (stereo unspecified) [Monastrol]: the cell number in the assay on HCC1569 [1] was 99.8; with TDF [2], 112. The H1.0 immunofluorescence intensity in the assay with TDF [3] was 100 (inactive); in the assay with HCC1569 [4], 97.1 (inactive).
Regarding `CC(C=CC1(O)C(C)=CC(=O)CC1(C)C)=CC(=O)O` (racemic), the cell number in the assay with HCC1569 [1] and with TDF [2] was 103 in each case. The values for the H1.0 immunofluorescence intensity in the assay on TDF [3] and in the assay with HCC1569 [4] were 99.5 (inactive) and 88.1 (inactive), respectively.
For `CC(O)C1C(=O)N2C(C(=O)O)=C(SCCN=CN)CC12` (stereo unspecified) [Imipenem], the cell number in the assay with HCC1569 [1] came out at 111; in the assay on TDF [2], 109. Moreover, the H1.0 immunofluorescence intensity with TDF [3] is 97.1 (inactive); with HCC1569 [4] it was 102 (inactive).
